Drawing on publication PMC7862700, “An all-to-all approach to the identification of sequence-specific readers for epigenetic DNA modifications on cytosine”, this text covers binding signal for 2 sequences.

Experiment in all cases: DAPPL (digital affinity profiling via proximity ligation, sequencing); 10 mM Tris-HCl pH 7.5, 50 mM NaCl, 1 mM DTT, 4% glycerol, room temperature, 30 min; GST-TFs on glutathione beads, 16-mer random dsDNA library, 0.1% formaldehyde crosslink after washing; high values mean tight binding
Holding throughout (settings): protein: recombinant; tags: N-terminal GST; dsDNA, one strand shown

Assay [1] addresses T1, FLI1 (Homo sapiens, UniProt Q01543 1-452).
T1 sequence: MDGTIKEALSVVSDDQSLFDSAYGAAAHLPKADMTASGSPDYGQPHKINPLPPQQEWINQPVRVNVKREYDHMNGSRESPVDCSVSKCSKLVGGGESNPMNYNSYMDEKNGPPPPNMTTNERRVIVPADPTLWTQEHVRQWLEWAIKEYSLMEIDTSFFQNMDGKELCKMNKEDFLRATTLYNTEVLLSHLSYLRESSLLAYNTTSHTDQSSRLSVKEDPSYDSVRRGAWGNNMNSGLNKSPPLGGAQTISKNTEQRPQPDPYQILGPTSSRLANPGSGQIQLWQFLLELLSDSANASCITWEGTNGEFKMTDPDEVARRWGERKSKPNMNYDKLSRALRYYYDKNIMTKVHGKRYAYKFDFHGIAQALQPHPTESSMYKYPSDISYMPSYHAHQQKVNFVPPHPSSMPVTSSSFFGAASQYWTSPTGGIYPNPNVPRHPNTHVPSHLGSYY
In short, it runs like this: (§1)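 A tag-only sample was pooled with DNA-barcoded human transcription factors that had been expressed in yeast as GST fusions and captured on glutathione beads. The pools were incubated for 30 min at room temperature with 200 nmole of a random double-stranded 16-mer DNA library in Tris/NaCl/DTT/glycerol buffer, then washed, crosslinked with 0.1% formaldehyde, proximity-ligated (BsaI/T4 ligase, 1 h, 37 °C), PCR-amplified and sequenced on an Illumina NextSeq500. Binding signal is each hexamer's read frequency for a factor divided by its frequency for the tag-only sample.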

Assay [2] addresses T2, ELK1 (Homo sapiens, UniProt P19419 1-428).
T2 sequence: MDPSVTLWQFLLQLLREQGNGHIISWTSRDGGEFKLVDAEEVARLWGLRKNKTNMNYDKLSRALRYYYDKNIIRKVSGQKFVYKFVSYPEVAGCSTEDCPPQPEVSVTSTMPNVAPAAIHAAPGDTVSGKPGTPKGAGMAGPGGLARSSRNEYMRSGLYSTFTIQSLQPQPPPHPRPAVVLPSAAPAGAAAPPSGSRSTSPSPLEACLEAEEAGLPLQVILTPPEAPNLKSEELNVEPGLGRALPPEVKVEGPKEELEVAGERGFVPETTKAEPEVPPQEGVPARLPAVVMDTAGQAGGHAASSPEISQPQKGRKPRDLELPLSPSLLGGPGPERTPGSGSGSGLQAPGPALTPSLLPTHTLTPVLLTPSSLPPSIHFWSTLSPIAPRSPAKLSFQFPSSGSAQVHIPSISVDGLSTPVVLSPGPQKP
In short, it runs like this:
as §1

Assay [3] has as its target T3, GABPA (Homo sapiens, UniProt Q06546 1-454).
T3 sequence: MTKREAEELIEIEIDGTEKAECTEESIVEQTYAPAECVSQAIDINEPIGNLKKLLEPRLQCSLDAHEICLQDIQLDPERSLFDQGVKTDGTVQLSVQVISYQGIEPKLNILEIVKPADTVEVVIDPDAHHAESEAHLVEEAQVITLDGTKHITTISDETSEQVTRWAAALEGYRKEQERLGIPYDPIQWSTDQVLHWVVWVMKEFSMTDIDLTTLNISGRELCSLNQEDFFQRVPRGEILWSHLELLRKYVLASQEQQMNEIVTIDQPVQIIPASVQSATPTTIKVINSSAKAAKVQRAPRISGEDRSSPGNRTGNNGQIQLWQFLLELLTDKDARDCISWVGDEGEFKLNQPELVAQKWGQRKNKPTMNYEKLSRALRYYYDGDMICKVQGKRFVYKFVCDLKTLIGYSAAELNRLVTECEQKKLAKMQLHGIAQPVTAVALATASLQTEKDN
The gist of the method:
as §1

Assay [4] has as its target T4, ERG (Homo sapiens, UniProt P11308 1-479).
T4 sequence: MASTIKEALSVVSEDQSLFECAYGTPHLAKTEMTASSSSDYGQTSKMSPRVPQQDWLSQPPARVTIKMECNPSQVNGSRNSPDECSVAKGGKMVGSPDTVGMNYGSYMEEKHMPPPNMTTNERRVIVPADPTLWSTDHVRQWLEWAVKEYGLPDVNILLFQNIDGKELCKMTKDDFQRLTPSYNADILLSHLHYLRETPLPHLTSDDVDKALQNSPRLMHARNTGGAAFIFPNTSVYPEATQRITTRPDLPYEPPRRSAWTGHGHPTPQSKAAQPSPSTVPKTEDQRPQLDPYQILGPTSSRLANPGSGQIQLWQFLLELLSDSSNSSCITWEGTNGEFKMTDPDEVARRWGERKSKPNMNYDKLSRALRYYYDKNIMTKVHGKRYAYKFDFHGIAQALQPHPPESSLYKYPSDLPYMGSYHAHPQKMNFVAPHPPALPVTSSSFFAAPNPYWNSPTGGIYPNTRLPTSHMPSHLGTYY
In short, it runs like this:
as §1

For assay [5], the target named is ELF1 (Homo sapiens, UniProt P32519 1-619). The gist of the method: as §1
Sequence of ELF1 (P32519 whole entry): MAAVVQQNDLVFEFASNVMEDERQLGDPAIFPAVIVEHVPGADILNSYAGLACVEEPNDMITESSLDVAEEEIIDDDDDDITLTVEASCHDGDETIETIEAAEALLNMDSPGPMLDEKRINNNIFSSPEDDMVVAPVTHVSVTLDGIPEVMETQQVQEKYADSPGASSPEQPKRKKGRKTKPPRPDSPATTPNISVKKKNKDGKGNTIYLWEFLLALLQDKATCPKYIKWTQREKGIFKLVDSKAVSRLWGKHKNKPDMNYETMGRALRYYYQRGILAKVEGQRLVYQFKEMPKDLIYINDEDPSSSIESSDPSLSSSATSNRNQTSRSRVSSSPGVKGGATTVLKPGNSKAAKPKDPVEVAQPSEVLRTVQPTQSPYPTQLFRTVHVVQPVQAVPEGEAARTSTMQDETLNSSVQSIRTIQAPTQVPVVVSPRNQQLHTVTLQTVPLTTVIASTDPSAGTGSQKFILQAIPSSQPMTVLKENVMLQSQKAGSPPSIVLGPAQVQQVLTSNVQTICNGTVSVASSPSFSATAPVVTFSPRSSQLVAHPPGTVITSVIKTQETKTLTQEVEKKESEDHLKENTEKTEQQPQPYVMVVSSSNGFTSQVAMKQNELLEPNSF
For assay [6], the target named is T5, EHF (Homo sapiens, UniProt Q9NZC4 1-300).
T5 sequence: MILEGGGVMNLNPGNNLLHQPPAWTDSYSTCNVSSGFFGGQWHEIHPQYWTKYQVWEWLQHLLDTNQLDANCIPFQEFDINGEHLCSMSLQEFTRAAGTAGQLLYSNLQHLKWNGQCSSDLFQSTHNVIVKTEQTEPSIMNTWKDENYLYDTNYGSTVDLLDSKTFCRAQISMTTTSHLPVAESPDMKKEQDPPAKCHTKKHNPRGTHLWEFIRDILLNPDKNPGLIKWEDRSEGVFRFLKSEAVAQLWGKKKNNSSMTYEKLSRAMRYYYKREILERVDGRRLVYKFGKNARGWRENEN
The gist of the method: as §1

The target of assay [7] is SPI1 (Homo sapiens, UniProt P17947 1-270). The gist of the method: as §1
The target of assay [8] is SPIB (Homo sapiens, UniProt Q01892 1-262). The gist of the method:
as §1

Assay [9] concerns the target T6, ELK3 (Homo sapiens, UniProt P41970 1-407).
T6 sequence: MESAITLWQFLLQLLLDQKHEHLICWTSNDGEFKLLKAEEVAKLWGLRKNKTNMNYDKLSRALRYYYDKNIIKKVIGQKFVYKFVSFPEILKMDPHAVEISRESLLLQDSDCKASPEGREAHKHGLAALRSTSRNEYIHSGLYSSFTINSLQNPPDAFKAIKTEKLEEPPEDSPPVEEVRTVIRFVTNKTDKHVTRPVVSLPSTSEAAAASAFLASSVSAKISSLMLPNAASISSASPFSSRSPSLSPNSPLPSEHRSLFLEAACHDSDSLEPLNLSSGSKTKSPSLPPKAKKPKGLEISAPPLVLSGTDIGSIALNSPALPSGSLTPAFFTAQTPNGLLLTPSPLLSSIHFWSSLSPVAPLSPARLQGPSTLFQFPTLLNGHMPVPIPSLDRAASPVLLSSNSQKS
The gist of the method:
as §1

Assay [10] concerns the target T7, FEV (Homo sapiens, UniProt Q99581 1-238).
T7 sequence: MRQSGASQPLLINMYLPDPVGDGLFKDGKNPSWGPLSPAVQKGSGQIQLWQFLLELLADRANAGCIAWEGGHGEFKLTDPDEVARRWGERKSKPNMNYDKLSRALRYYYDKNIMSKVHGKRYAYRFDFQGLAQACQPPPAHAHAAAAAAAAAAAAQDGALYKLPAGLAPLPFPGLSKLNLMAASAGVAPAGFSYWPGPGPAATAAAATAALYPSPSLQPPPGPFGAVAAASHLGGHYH
In short, it runs like this:
as §1

Assay [11] concerns the target ETV5 (Homo sapiens, UniProt P41161 1-510). In short, it runs like this:
as §1

Assay [12] deals with T8, SPIC (Homo sapiens, UniProt Q8N5J4 1-248).
T8 sequence: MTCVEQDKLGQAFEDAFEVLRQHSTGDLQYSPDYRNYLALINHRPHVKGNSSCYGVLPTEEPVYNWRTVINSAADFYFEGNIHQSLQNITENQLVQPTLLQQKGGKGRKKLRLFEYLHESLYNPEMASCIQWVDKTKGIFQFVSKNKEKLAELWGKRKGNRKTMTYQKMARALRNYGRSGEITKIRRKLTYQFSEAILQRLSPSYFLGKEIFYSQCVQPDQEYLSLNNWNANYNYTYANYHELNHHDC
In short, it runs like this:
as §1

Assay [13] addresses ELF4 (Homo sapiens, UniProt Q99607 1-663). In short, it runs like this: as §1
Assay [14] deals with T9, ELK4 (Homo sapiens, UniProt P28324-2 1-405).
T9 sequence: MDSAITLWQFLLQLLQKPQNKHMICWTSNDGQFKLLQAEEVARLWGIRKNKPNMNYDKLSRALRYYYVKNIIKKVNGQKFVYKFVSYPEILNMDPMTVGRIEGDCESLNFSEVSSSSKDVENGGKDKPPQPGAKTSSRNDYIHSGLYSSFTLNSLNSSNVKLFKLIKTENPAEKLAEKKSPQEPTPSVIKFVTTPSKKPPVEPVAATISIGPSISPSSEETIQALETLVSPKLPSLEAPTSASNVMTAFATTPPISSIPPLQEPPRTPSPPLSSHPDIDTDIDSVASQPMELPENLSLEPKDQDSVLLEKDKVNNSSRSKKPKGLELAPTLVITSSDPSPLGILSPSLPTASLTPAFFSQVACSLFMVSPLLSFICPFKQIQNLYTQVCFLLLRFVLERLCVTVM
The gist of the method:
as §1

For assay [15], the target named is T10, ETV2 (Homo sapiens, UniProt O00321 1-342).
T10 sequence: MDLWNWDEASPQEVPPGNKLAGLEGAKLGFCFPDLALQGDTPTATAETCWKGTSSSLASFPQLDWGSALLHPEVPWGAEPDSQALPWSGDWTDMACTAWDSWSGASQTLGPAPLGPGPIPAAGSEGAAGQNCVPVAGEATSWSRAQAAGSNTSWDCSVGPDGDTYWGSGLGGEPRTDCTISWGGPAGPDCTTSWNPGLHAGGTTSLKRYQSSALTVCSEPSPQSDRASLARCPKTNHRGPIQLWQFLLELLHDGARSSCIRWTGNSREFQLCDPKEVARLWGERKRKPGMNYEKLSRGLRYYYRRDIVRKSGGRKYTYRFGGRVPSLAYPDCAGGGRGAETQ
The gist of the method:
as §1

Assay [16] addresses T11, ELF3 (Homo sapiens, UniProt P78545 1-371).
T11 sequence: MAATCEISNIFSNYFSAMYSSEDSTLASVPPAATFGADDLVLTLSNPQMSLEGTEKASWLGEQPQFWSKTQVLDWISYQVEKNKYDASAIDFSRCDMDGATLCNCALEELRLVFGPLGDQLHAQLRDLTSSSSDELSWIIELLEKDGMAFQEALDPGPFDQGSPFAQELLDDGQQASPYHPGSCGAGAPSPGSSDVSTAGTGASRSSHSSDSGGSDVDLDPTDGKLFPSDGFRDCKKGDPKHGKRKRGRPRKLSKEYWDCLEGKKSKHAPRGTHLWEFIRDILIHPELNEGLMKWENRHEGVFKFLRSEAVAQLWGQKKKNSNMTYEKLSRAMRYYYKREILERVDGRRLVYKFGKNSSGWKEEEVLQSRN
The gist of the method:
as §1

The target of assay [17] is ETV1 (Homo sapiens, UniProt P50549 1-477). In short, it runs like this: as §1
Sequence of ETV1 (P50549 whole entry): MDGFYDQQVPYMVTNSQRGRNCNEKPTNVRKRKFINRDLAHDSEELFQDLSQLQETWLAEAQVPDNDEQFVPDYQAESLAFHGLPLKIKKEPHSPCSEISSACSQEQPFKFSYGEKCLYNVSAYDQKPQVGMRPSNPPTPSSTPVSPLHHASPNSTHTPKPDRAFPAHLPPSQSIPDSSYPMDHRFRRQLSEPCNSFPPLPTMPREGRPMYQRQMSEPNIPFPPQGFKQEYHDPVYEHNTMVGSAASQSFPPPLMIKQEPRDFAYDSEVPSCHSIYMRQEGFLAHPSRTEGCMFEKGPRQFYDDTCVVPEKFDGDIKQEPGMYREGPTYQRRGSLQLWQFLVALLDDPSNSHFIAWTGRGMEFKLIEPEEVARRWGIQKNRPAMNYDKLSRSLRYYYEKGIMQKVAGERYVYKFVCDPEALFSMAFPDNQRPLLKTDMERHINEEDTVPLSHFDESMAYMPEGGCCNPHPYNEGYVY

Sequence of SPIB (Q01892 whole entry): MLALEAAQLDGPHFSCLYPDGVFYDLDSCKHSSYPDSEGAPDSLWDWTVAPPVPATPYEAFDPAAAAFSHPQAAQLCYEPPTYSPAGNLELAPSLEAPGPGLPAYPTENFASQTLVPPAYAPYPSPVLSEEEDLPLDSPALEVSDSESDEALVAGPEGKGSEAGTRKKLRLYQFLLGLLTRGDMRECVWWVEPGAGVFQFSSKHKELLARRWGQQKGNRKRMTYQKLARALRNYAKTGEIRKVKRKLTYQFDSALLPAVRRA
Sequence of ETV5 (P41161 whole entry): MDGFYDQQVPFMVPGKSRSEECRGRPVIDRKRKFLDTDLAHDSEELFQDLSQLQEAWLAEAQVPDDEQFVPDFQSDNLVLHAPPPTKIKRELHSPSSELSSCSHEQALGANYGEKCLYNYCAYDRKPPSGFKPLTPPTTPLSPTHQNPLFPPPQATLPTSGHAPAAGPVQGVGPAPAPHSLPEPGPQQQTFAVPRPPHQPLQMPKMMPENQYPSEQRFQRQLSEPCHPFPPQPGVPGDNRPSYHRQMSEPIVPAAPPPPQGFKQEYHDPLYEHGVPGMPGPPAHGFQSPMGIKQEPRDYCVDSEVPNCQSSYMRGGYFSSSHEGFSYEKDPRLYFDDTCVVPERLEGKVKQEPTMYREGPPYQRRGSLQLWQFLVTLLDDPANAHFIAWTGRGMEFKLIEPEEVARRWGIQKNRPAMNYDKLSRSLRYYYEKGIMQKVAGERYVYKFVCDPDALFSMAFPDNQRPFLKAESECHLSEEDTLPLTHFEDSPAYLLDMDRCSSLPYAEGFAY
Sequence of ELF4 (Q99607 whole entry): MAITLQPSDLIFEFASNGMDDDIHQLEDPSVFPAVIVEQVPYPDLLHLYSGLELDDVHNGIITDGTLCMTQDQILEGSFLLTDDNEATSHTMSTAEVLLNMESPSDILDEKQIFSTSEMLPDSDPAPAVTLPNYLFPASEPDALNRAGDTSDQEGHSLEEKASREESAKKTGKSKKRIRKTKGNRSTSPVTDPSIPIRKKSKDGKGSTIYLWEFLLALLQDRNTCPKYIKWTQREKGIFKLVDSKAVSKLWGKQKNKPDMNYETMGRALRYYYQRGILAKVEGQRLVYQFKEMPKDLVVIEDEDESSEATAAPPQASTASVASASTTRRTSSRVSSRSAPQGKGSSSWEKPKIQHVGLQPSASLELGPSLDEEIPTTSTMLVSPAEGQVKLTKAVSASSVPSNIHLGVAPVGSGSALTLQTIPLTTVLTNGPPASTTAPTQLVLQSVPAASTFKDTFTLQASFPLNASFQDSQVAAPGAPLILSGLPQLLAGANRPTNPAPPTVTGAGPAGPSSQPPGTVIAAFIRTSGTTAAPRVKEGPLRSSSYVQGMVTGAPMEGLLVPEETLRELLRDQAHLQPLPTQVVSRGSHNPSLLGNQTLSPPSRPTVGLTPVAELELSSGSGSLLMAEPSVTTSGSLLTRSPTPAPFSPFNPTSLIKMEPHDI

For the sequence CCAACA, the binding signal in [1] is 1.06 fold enrichment (6-mer frequency, TF over GST control); in assay [2], 1.11 fold enrichment (6-mer frequency, TF over GST control); in [3] it was 1.09 fold enrichment (6-mer frequency, TF over GST control); in assay [4] it was 1 fold enrichment (6-mer frequency, TF over GST control); in [5], 1.04 fold enrichment (6-mer frequency, TF over GST control); in assay [6], 1.12 fold enrichment (6-mer frequency, TF over GST control). Also, the binding signal is 1.01 fold enrichment (6-mer frequency, TF over GST control) in assay [7]; 1.01 fold enrichment (6-mer frequency, TF over GST control) in [8]; 1.03 fold enrichment (6-mer frequency, TF over GST control) in assay [9]; 1.05 fold enrichment (6-mer frequency, TF over GST control) in assay [10]; 1.05 fold enrichment (6-mer frequency, TF over GST control) in assay [11]; 1.01 fold enrichment (6-mer frequency, TF over GST control) in assay [12]. Further, the binding signal in assay [13] is 1.13 fold enrichment (6-mer frequency, TF over GST control); in assay [14] it was 1.08 fold enrichment (6-mer frequency, TF over GST control); in assay [15], 1.02 fold enrichment (6-mer frequency, TF over GST control); in [16], 1.06 fold enrichment (6-mer frequency, TF over GST control); in assay [17], 1.04 fold enrichment (6-mer frequency, TF over GST control).
As for CCGGTA, the binding signal in assay [1] was 1.48 fold enrichment (6-mer frequency, TF over GST control); in [2], 1.51 fold enrichment (6-mer frequency, TF over GST control); in assay [3], 1.46 fold enrichment (6-mer frequency, TF over GST control); in assay [4] it was 1.7 fold enrichment (6-mer frequency, TF over GST control); in assay [5] it was 1.5 fold enrichment (6-mer frequency, TF over GST control); in assay [6], 1.62 fold enrichment (6-mer frequency, TF over GST control). Further, the binding signal in assay [7] is 1.45 fold enrichment (6-mer frequency, TF over GST control); in [8] it was 1.59 fold enrichment (6-mer frequency, TF over GST control); in assay [9], 1.41 fold enrichment (6-mer frequency, TF over GST control); in assay [10], 1.81 fold enrichment (6-mer frequency, TF over GST control); in [11] it was 1.59 fold enrichment (6-mer frequency, TF over GST control); in assay [12] it was 1.69 fold enrichment (6-mer frequency, TF over GST control). Also, the binding signal in assay [13] is 1.45 fold enrichment (6-mer frequency, TF over GST control); in [14] it was 1.41 fold enrichment (6-mer frequency, TF over GST control); in [15], 1.52 fold enrichment (6-mer frequency, TF over GST control); in assay [16], 1.6 fold enrichment (6-mer frequency, TF over GST control); in assay [17], 1.59 fold enrichment (6-mer frequency, TF over GST control).
